Laboratory results as given in PubChem BioAssay (NCI).
About 83,000 compounds went through this panel and 20% of them were active in at least one assay; those are over-represented in the sample as a whole.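 Activity criterion: percent growth below 10, measured after cells in 96-well plates were exposed to a single compound concentration for 48 hours.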 A number with no mark means an inactive call. The source made the active and inactive calls.

How the values were obtained:
Test in all cases: NCI-60 one-dose screen, 48 h (100 = growth as untreated, 0 = no growth, -100 = all killed)
Conditions in all cases: 10 µM unless noted
NCI-H23 lung = tested on: NCI-H23 lung
NCI-H226 lung = tested on: NCI-H226 lung
NCI-H322M lung = tested on: NCI-H322M lung
HOP-62 NSCLC = tested on: HOP-62 NSCLC
NCI-H460 lung = tested on: NCI-H460 lung
HOP-92 NSCLC = tested on: HOP-92 NSCLC
NCI-H522 lung = tested on: NCI-H522 lung
A549/ATCC NSCLC = tested on: A549/ATCC NSCLC
786-0 renal = tested on: 786-0 renal
COLO 205 colon = tested on: COLO 205 colon
DU-145 prostate = tested on: DU-145 prostate
K-562 leukemia = tested on: K-562 leukemia
MALME-3M melanoma = tested on: MALME-3M melanoma
MDA-MB-231 breast = tested on: MDA-MB-231 breast
RXF 393 renal = tested on: RXF 393 renal
SF-268 CNS = tested on: SF-268 CNS
SF-295 CNS = tested on: SF-295 CNS
SF-539 CNS = tested on: SF-539 CNS
UACC-257 melanoma = tested on: UACC-257 melanoma
M14 melanoma = tested on: M14 melanoma

Structure (SMILES) | growth (NCI-H23 lung) [%] | growth (NCI-H226 lung) [%] | growth (NCI-H322M lung) [%] | growth (HOP-62 NSCLC) [%] | growth (NCI-H460 lung) | growth (HOP-92 NSCLC) | growth (NCI-H522 lung) | growth (A549/ATCC NSCLC) [%] | growth (786-0 renal) | growth (COLO 205 colon) | growth (DU-145 prostate) | growth (K-562 leukemia) | growth (MALME-3M melanoma) | growth (MDA-MB-231 breast) | growth (RXF 393 renal) | growth (SF-268 CNS) | growth (SF-295 CNS) [%] | growth (SF-539 CNS) | growth (UACC-257 melanoma) | growth (M14 melanoma)
Cc1cc2ccccc2c[n+]1CC(=O)c1ccc(-c2ccccc2)cc1 | 48.6 | 60.8 | 78.3 | 67.1 | 45.9% | 27.8% | 26.8% | 53.3 | 65.9% | 32.5% | 65.8% | 11% | 71.4% | 51.1% | 62.5% | 73.4% | 42.4 | 75.5% | 50.3% | 47.3%
CCCS(=O)(=O)Nc1ccc(F)c(C(=O)c2c[nH]c3ncc(-c4ccc(OCCCC5CCCCN5)nc4)cc23)c1F (stereo not drawn) | 80.7 | 69.9 | 97.8 | 65.5 | 79.9% | 4.71% (active) | 59.5% | 83.5 | 78.7% |  | 87.5% | 30.1% | -25.7% (active) | 14.9% | 63.9% | 68.6% | 75.7 | 28.4% | -17% (active) | -17.2% (active)
COc1ccc(N(C)c2nc(Cl)nc3ccn(C)c23)cc1 | 27 | 30.3 | 49 | 17.7 | 2.4% (active) | 5.65% (active) | -36% (active) | 10.7 | 12.6% |  | 2.61% (active) | 7.28% (active) | 84.8% | 0.175% (active) | 48.3% | 24.3% | 15.5 | -32% (active) | 49.6% | -0.998% (active)
Nc1cccc(C(=O)Nc2ccc3c(O)c(N=Nc4ccc(N=Nc5ccc(S(=O)(=O)O)cc5)cc4)c(S(=O)(=O)O)cc3c2)c1 | 104 | 109 | 94.5 | 96 | 106% | 97.7% | 84.5% | 97.5 | 98.1% |  | 107% | 76.2% | 97.1% | 103% | 121% | 101% | 103 | 99.9% | 100% | 98.3%
C=C1C(=O)O[C@H]2[C@H]1CC/C(COC(=O)CCCCC(=O)OC/C1=C/CC[C@@]3(C)O[C@H]3[C@H]3OC(=O)C(=C)[C@@H]3CC1)=C\CC[C@@]1(C)O[C@@H]21 | 65.2 | 75.3 | 105 | 86.8 | 99.3% | 61.1% | -36.9% (active) | 94.9 | 68% |  | 56.2% | 9% (active) | 25.5% | 29.5% | -44.1% (active) | 82.2% | 101 | 46.5% | 81.9% | 47.8%
C=C1C(=O)O[C@H]2[C@H]1CC/C(COC(=O)c1cc3ccccc3o1)=C\CC[C@@]1(C)O[C@@H]21 | 32.8 | 45.6 | 78.1 | 42.7 | 42.2% | -52.7% (active) | -58.2% (active) | 51.4 | -19.1% (active) | -65.6% (active) | -24.2% (active) | -2.5% (active) | -70.3% (active) | -38.8% (active) | -83.4% (active) | 4.87% (active) | 74.8 | -40.7% (active) | 40.5% | -53.9% (active)
Cc1cc(C)c(NC(=O)c2sc3nc4c(cc3c2N)CCCCCC4)c(C)c1 | 81.1 | 75.6 | 99.7 | 45.6 | 46.2% | 51.3% | 4.69% (active) | 53.2 | 48.7% |  | 66.4% | 16.8% | 57.4% | 88.2% | 65.8% | 59.4% | 38.1 | 60% | 62.8% | 
O=C(CSC(=S)N1CCCCC1)Nc1ccccc1 | 97.4 | 94.5 | 101 | 100 | 104% | 99.6% | 82.3% | 87.9 | 97% |  | 106% | 90.2% | 101% | 103% | 110% | 93.3% | 103 | 101% | 92.4% | 98.6%
